Experimental data as given in the supplement of paper PMC10849652.
Targets with a hit are over-represented here; the source holds about 7,900 in all. About 0.6% of all pairs of compound and target were hits.

Assays:
Experiment in all cases: log2 fold change, soluble protein after heating vs DMSO (PISA); higher = thermal stabilisation; K562 cells, 10 uM, 30 min; active = over 0.2 and 3.5 SD of the protein, either way, in both replicates (recomputed)
[1] = compound: COC1=CC=C(C=C1)CN2C=CC3=C2C=C(C=C3)C(=O)NO
Outline: (§1)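 Aliquots of K562 cells (2×10^6 cells/mL) treated with 10 μM compound for 30 min were heated for 3 min over 48°C-58°C. After pooling and extraction in PBS with 0.5% NP-40 at 4°C, soluble protein from a 21,000xg, 90 min spin was quantified by TMTpro 16plex LC-MS/MS with channel sums equalised. Thermal stability is expressed against control samples, from duplicates, as a log2 fold change.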

filanesib = compound: CON(C)C(=O)N1N=C(c2cc(F)ccc2F)S[C@@]1(CCCN)c1ccccc1 [filanesib]
Outline: as §1

zotarolimus = compound: CO[C@H]1C[C@@H]2CC[C@@H](C)[C@@](O)(O2)C(=O)C(=O)N2CCCC[C@H]2C(=O)O[C@H]([C@H](C)C[C@@H]2CC[C@H](n3cnnn3)[C@H](OC)C2)CC(=O)[C@H](C)/C=C(\C)[C@@H](O)[C@@H](OC)C(=O)[C@H](C)C[C@H](C)/C=C/C=C/C=C/1C [zotarolimus]
Outline: as §1

idasanutlin = compound: COc1cc(C(=O)O)ccc1NC(=O)[C@@H]1N[C@@H](CC(C)(C)C)[C@](C#N)(c2ccc(Cl)cc2F)[C@H]1c1cccc(Cl)c1F [idasanutlin]
Outline: as §1

alisertib = compound: COc1cc(Nc2ncc3c(n2)-c2ccc(Cl)cc2C(c2c(F)cccc2OC)=NC3)ccc1C(=O)O [alisertib]
Outline: as §1

[2] = compound: COc1cc2nc(-c3cc(F)ccc3O)nc(N[C@@H]3CNC[C@H]3C(C)(C)O)c2cc1OC
Outline: as §1

gefitinib = compound: COc1cc2ncnc(Nc3ccc(F)c(Cl)c3)c2cc1OCCCN1CCOCC1 [gefitinib]
Outline: as §1

[3] = compound: COc1cccc2cc(-c3nc([C@H]4CC[C@H](C(=O)O)CC4)n4ncnc(N)c34)[nH]c12
Outline: as §1

lapatinib = compound: CS(=O)(=O)CCNCc1ccc(-c2ccc3ncnc(Nc4ccc(OCc5cccc(F)c5)c(Cl)c4)c3c2)o1 [lapatinib]
Outline: as §1

pictilisib = compound: CS(=O)(=O)N1CCN(Cc2cc3nc(-c4cccc5[nH]ncc45)nc(N4CCOCC4)c3s2)CC1 [pictilisib]
Outline: as §1

[4] = compound: CS(=O)(=O)c1ccc(-c2cnc(N)c(C(=O)Nc3ccccc3)n2)cc1
Outline: as §1

crizotinib = compound: C[C@@H](Oc1cc(-c2cnn(C3CCNCC3)c2)cnc1N)c1c(Cl)ccc(F)c1Cl [crizotinib]
Outline: as §1

[5] = compound: C[C@@H]1COCCN1C2=NC(=NC(=C2)C3(CC3)S(=O)(=O)C)C4=C5C=CNC5=CC=C4
Outline: as §1

[6] = compound: C[C@H](C1=CC=C(C=C1)C(=O)NC2=C3C=CNC3=NC=C2)N
Outline: as §1

duvelisib = compound: C[C@H](Nc1ncnc2nc[nH]c12)c1cc2cccc(Cl)c2c(=O)n1-c1ccccc1 [duvelisib]
Outline: as §1

gandotinib = compound: Cc1cc(Nc2cc(CN3CCOCC3)c3nc(C)c(Cc4ccc(Cl)cc4F)n3n2)n[nH]1 [gandotinib]
Outline: as §1

tozasertib = compound: Cc1cc(Nc2cc(N3CCN(C)CC3)nc(Sc3ccc(NC(=O)C4CC4)cc3)n2)n[nH]1 [tozasertib]
Outline: as §1

[7] = compound: Cc1cc(SCc2sc(-c3ccc(C(F)(F)F)cc3)nc2C)ccc1OCC(=O)O
Outline: as §1

doramapimod = compound: Cc1ccc(-n2nc(C(C)(C)C)cc2NC(=O)Nc2ccc(OCCN3CCOCC3)c3ccccc23)cc1 [doramapimod]
Outline: as §1

ispinesib = compound: Cc1ccc(C(=O)N(CCCN)[C@@H](c2nc3cc(Cl)ccc3c(=O)n2Cc2ccccc2)C(C)C)cc1 [ispinesib]
Outline: as §1

Measured: log2 fold change

RAB33B (UniProt Q9H082)
UniProt Q9H082, sequence (Q9H082 whole entry, looked up): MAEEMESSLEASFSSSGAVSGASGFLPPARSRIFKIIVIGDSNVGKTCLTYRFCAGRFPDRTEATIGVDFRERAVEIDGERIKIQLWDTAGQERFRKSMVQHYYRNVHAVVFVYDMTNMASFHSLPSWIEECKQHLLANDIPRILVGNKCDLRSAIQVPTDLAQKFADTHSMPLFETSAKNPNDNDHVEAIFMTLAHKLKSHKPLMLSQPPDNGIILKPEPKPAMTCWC
inactive: [1] -0.104 | filanesib -0.018 | zotarolimus -0.073 | idasanutlin 0.036 | alisertib 0.035 | [2] 0.039 | gefitinib 0.037 | [3] 0.087 | lapatinib 0.046 | pictilisib 0.106 | [4] 0.007 | crizotinib 0.106 | [5] 0.064 | [6] -0.037 | duvelisib 0.058 | gandotinib -0.095 | tozasertib -0.032 | [7] -0.038 | doramapimod -0.021 | ispinesib -0.065

SASH1 (UniProt O94885)
inactive: [1] -0.059 | filanesib -0.074 | zotarolimus -0.04 | idasanutlin -0.05 | alisertib 0.009 | [2] -0.161 | gefitinib 0.015 | [3] -0.015 | lapatinib -0.013 | pictilisib 0.073 | [4] 0.023 | crizotinib -0.122 | [5] -0.077 | [6] -0.024 | duvelisib 0.032 | gandotinib -0.028 | tozasertib 0.088 | [7] 0.198 | doramapimod -0.031 | ispinesib -0.116

SESN2 (UniProt P58004)
UniProt P58004, sequence (P58004 whole entry, looked up): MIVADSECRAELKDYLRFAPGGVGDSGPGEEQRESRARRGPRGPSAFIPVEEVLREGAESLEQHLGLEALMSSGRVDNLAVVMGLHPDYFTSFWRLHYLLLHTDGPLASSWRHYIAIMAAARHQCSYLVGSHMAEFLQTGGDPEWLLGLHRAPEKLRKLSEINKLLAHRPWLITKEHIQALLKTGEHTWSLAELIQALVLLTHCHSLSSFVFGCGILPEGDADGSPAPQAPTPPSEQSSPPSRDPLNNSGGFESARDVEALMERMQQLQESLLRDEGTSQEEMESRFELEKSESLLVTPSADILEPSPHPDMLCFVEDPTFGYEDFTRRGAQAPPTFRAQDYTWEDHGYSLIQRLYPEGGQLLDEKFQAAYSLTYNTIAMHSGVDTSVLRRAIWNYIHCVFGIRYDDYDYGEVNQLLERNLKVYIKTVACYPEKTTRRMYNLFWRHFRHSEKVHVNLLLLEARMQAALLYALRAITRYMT
inactive: [1] 0.013 | filanesib -0.174 | zotarolimus 0.099 | idasanutlin -0.107 | alisertib -0.005 | [2] -0.112 | gefitinib 0.08 | [3] -0.085 | lapatinib 0.25 | pictilisib 0.167 | [4] 0.042 | crizotinib -0.191 | [5] -0.028 | [6] 0.077 | duvelisib -0.018 | gandotinib -0.046 | tozasertib 0 | [7] 0.006 | doramapimod 0.192 | ispinesib -0.322

RRS1 (UniProt Q15050)
UniProt Q15050, sequence (Q15050 whole entry, looked up): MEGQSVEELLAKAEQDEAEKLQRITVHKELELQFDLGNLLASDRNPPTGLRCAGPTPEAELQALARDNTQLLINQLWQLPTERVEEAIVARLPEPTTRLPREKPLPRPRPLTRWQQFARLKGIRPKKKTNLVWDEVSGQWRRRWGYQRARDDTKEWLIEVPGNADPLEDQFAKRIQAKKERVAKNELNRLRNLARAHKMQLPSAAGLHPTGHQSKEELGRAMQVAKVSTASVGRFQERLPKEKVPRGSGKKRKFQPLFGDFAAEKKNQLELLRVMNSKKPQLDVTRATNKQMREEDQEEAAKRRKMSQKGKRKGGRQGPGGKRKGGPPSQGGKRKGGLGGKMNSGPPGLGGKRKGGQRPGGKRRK
inactive: [1] -0.111 | filanesib 0.593 | zotarolimus 0.033 | idasanutlin 0.262 | alisertib -0.171 | [2] 0.01 | gefitinib 0.005 | [3] -0.169 | lapatinib 0.137 | pictilisib -0.096 | [4] -0.022 | crizotinib 0 | [5] -0.365 | [6] 0.304 | duvelisib -0.181 | gandotinib 0.089 | tozasertib 0.094 | [7] -0.034 | doramapimod 0.235 | ispinesib 0.019

SH3GLB2 (UniProt Q9NR46)
inactive: [1] 0.016 | filanesib 0.085 | zotarolimus 0.052 | idasanutlin 0.061 | alisertib -0.011 | [2] -0.034 | gefitinib -0.004 | [3] -0.018 | lapatinib -0.04 | pictilisib 0.025 | [4] 0.031 | crizotinib -0.104 | [5] -0.101 | [6] 0.013 | duvelisib -0.022 | gandotinib -0.183 | tozasertib 0.014 | [7] 0.073 | doramapimod 0.013 | ispinesib -0.052

RAP1GDS1 isoform 5 (UniProt P52306)
UniProt P52306, sequence (P52306 whole entry, looked up): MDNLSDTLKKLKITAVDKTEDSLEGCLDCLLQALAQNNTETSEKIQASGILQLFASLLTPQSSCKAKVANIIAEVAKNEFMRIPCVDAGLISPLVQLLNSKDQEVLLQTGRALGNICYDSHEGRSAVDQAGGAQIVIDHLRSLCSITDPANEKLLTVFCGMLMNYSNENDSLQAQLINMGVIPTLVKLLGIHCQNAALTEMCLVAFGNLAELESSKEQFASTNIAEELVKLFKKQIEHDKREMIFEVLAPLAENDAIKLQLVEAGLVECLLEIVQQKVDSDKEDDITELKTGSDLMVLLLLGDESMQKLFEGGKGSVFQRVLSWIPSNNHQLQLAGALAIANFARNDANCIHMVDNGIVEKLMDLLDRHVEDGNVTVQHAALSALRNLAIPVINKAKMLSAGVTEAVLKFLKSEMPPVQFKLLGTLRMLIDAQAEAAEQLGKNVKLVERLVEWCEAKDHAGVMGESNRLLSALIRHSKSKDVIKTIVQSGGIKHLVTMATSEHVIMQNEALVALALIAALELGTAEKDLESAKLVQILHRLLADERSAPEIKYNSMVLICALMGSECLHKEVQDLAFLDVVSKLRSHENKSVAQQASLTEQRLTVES
inactive: [1] -0.026 | filanesib -0.019 | zotarolimus 0.022 | idasanutlin -0.023 | alisertib -0.041 | [2] -0.025 | gefitinib 0.066 | [3] -0.072 | lapatinib 0.091 | pictilisib 0.015 | [4] 0.061 | crizotinib -0.062 | [5] 0.08 | [6] 0.009 | duvelisib -0.009 | gandotinib -0.066 | tozasertib 0.079 | [7] 0.036 | doramapimod -0.014 | ispinesib -0.096

SEC23IP (UniProt Q9Y6Y8)
UniProt Q9Y6Y8, sequence (Q9Y6Y8 whole entry, looked up): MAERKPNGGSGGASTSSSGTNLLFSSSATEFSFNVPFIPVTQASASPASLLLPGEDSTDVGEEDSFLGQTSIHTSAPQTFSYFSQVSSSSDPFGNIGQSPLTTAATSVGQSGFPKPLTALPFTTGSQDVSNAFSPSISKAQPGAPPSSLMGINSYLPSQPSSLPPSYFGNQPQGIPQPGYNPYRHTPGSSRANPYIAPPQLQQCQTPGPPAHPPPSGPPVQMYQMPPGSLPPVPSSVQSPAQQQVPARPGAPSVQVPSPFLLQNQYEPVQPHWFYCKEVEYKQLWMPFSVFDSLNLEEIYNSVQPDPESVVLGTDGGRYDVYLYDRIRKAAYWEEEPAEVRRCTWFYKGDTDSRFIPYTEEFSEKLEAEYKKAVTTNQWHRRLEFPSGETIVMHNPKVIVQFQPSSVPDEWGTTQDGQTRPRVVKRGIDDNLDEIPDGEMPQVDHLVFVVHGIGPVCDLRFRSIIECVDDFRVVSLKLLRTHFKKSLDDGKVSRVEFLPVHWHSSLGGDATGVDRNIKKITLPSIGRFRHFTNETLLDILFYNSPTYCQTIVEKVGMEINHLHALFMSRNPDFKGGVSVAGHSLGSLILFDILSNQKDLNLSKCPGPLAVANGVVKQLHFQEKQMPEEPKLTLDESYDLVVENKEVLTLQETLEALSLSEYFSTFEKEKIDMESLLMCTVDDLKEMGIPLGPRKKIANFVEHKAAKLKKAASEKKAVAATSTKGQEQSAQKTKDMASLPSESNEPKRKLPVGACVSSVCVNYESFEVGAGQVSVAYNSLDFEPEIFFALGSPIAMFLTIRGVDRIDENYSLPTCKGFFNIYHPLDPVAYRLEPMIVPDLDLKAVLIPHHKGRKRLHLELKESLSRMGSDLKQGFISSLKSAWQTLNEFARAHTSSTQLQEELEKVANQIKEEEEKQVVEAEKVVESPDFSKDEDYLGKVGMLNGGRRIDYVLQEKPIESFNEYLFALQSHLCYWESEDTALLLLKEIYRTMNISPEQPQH
inactive: [1] -0.006 | filanesib 0 | zotarolimus -0.002 | idasanutlin 0.016 | alisertib 0 | [2] -0.065 | gefitinib 0.009 | [3] -0.096 | lapatinib 0.035 | pictilisib -0.006 | [4] 0.142 | crizotinib -0.238 | [5] 0.055 | [6] 0.039 | duvelisib 0.021 | gandotinib -0.212 | tozasertib -0.002 | [7] 0.074 | doramapimod 0.043 | ispinesib -0.166

RBM39 (UniProt Q14498)
inactive: [1] 0.117 | filanesib 0.129 | zotarolimus -0.006 | idasanutlin 0.262 | alisertib -0.058 | [2] -0.055 | gefitinib -0.019 | [3] 0.009 | lapatinib 0.026 | pictilisib -0.014 | [4] -0.043 | crizotinib -0.114 | [5] 0.033 | [6] -0.01 | duvelisib -0.012 | gandotinib -0.052 | tozasertib 0.081 | [7] 0.036 | doramapimod -0.02 | ispinesib -0.032

RUFY1 (UniProt Q96T51)
inactive: [1] -0.015 | filanesib 0.005 | zotarolimus 0.056 | idasanutlin -0.049 | alisertib 0.047 | [2] 0.02 | gefitinib -0.004 | [3] -0.053 | lapatinib -0.035 | pictilisib -0.009 | [4] -0.04 | crizotinib -0.003 | [5] -0.034 | [6] 0.075 | duvelisib -0.005 | gandotinib -0.029 | tozasertib 0.166 | [7] 0.118 | doramapimod 0.032 | ispinesib -0.065

SCAF11 (UniProt Q99590)
UniProt Q99590, sequence (Q99590 whole entry, looked up): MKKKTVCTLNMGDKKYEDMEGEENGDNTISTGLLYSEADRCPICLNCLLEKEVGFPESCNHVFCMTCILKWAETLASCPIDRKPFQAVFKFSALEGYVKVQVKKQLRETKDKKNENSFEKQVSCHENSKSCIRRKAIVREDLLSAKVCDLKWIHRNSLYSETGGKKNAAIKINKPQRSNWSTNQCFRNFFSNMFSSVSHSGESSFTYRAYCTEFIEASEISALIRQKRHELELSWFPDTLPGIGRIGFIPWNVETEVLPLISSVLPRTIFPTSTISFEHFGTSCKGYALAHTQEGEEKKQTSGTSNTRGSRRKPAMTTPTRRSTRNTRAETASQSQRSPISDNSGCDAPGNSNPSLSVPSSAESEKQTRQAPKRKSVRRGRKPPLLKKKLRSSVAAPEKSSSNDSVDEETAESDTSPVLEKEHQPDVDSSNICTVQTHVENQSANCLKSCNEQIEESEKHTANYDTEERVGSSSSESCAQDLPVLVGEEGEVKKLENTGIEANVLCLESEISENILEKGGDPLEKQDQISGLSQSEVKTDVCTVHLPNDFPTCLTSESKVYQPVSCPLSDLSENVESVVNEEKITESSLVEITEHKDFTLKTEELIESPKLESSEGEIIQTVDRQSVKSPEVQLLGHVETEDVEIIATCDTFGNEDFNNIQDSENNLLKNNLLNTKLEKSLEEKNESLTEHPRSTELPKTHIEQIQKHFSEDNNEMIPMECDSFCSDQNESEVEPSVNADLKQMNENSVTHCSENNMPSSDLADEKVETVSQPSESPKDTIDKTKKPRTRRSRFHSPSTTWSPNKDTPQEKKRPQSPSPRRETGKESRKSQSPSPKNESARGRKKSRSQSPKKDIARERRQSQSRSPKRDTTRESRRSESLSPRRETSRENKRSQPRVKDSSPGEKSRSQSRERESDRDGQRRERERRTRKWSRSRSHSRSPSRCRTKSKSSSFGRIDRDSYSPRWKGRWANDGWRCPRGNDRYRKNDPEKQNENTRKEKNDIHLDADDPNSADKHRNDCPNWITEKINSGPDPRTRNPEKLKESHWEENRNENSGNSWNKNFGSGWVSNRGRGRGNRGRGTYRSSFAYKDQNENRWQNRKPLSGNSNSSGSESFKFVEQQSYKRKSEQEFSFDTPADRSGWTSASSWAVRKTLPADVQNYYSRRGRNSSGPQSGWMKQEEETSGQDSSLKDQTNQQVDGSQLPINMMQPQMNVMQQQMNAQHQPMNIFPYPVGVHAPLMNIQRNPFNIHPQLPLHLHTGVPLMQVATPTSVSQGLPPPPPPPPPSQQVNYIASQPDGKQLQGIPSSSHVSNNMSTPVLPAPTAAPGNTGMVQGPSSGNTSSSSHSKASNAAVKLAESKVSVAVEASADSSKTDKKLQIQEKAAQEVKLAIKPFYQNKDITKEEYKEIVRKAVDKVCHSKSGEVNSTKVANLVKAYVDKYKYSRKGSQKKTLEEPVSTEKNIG
inactive: [1] 0.365 | filanesib 0.141 | zotarolimus -0.029 | idasanutlin 0.054 | alisertib -0.1 | [2] -0.028 | gefitinib -0.013 | [3] -0.071 | lapatinib 0.156 | pictilisib -0.382 | [4] 0.021 | crizotinib -0.06 | [5] -0.069 | [6] 0.229 | duvelisib -0.069 | gandotinib 0.543 | tozasertib -0.037 | [7] -0.106 | doramapimod -0.05 | ispinesib -0.012

RSPRY1 (UniProt Q96DX4)
UniProt Q96DX4, sequence (Q96DX4 whole entry, looked up): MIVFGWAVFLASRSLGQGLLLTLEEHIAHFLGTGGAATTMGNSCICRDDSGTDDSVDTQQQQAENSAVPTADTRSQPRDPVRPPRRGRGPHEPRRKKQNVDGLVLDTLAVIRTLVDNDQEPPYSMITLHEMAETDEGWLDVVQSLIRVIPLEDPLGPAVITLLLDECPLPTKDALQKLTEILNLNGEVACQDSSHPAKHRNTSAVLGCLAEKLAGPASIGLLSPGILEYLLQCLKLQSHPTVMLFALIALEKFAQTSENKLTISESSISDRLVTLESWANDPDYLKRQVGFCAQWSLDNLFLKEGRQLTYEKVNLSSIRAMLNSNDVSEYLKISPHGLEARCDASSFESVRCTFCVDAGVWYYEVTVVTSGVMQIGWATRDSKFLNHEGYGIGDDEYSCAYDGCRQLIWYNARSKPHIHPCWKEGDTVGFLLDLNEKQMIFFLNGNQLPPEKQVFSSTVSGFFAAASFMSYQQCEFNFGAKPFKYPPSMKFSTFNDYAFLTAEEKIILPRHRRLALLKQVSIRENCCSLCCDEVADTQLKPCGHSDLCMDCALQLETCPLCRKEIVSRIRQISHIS
inactive: [1] -0.065 | filanesib 0.01 | zotarolimus -0.01 | idasanutlin -0.061 | alisertib -0.051 | [2] -0.006 | gefitinib 0.048 | [3] 0.031 | lapatinib 0.046 | pictilisib 0.054 | [4] -0.037 | crizotinib 0.11 | [5] 0.02 | [6] -0.006 | duvelisib 0.142 | gandotinib 0.067 | tozasertib -0.053 | [7] 0.012 | doramapimod 0.083 | ispinesib 0.033

RAC3 (UniProt P60763)
inactive: [1] 0.025 | filanesib 0.031 | zotarolimus 0.125 | idasanutlin 0.017 | alisertib -0.038 | [2] -0.067 | gefitinib 0.017 | [3] 0.026 | lapatinib 0.061 | pictilisib 0.071 | [4] 0.074 | crizotinib 0.097 | [5] 0.073 | [6] -0.027 | duvelisib 0.145 | gandotinib 0 | tozasertib -0.086 | [7] 0.005 | ispinesib -0.013
active: doramapimod 0.262

RPP14 (UniProt O95059)
UniProt O95059, sequence (O95059 whole entry, looked up): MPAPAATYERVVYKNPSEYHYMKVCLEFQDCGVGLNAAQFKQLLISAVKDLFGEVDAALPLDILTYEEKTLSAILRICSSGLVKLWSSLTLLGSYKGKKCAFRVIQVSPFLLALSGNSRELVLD
inactive: [1] -0.006 | filanesib 0.046 | zotarolimus 0.004 | idasanutlin -0.038 | alisertib -0.051 | [2] -0.053 | gefitinib -0.022 | [3] 0.047 | lapatinib 0.042 | pictilisib -0.19 | [4] -0.048 | crizotinib -0.046 | [5] 0.019 | [6] -0.076 | duvelisib -0.019 | gandotinib -0.119 | tozasertib 0.052 | [7] -0.054 | doramapimod 0.06 | ispinesib 0.03
